Measured values from the supplement of paper PMC13380429.

Test system: Vero E6 infected with SARS-CoV-2
Experiment: inhibition of SARS-CoV-2 cytopathic effect; higher = more antiviral protection, active = above 15
Details: 48 h

Measured: inhibition of SARS-CoV-2 cytopathic effect

Cc1ccc(-c2nn(C(C)(C)CNC(=O)c3ncccc3C)c3ncnc(N)c23)cc1 [WEHI-345-analog]
inactive: 1 nM 0.48% | 8.33 nM 1.39% | 100 nM -0.26% | 833.33 nM 0.47% | 10000 nM -2.28%

CCOC(=O)Nc1cc2c(c(N)n1)N=C(c1ccccc1)[C@H](C)N2 [mivobulin]
inactive: 1 nM 3.19% | 8.33 nM 0.16% | 100 nM 1.34% | 833.33 nM 1.06% | 10000 nM -0.59%

O=S(=O)(/N=C/c1c(O)ccc2ccccc12)c1cccs1
inactive: 1 nM 1.63% | 8.33 nM 2.5% | 100 nM 1.59% | 833.33 nM 1.88% | 10000 nM 0.08%

COc1ccc(Cl)cc1NC(=O)Nc1cc(C)nc2ccccc12
inactive: 1 nM 1.48% | 8.33 nM -2.11% | 100 nM -0.41% | 833.33 nM 1.18% | 10000 nM -17.7%

[I-].[K+] [potassium-iodide]
inactive: 1 nM -3.24% | 8.33 nM -3.7% | 100 nM -1.59% | 833.33 nM 0.38% | 10000 nM -1.54%

COc1ccncc1C(=O)NC(=O)Nc1ccc(-c2ccccc2)c(C(F)(F)F)c1 [S1P1-agonist-III]
inactive: 1 nM -0.34% | 8.33 nM -0.01% | 100 nM -0.43% | 833.33 nM -0.2% | 10000 nM -2.64%

Cc1c(C(N)=O)cc([N+](=O)[O-])cc1[N+](=O)[O-] [dinitolmide]
inactive: 1 nM -1.43% | 8.33 nM 2.03% | 100 nM 1.29% | 833.33 nM -2.22% | 10000 nM -3.59%

CC/C(=C(/CC)c1ccc(O)cc1)c1ccc(O)cc1 [diethylstilbestrol]
inactive: 1 nM -1.15% | 8.33 nM -2.29% | 100 nM -2.18% | 833.33 nM 3.59% | 10000 nM 6.76%

NCCc1ccc(O)c(O)c1 [dopamine]
inactive: 1 nM -0.56% | 8.33 nM 0.74% | 100 nM -0.35% | 833.33 nM 0.38% | 10000 nM 0.14%

CC(C)(C)NC[C@H](O)COc1cccc2c1CCCC2=O [levobunolol]
inactive: 1 nM -6.66% | 8.33 nM -1.55% | 100 nM -0.235% | 833.33 nM 2.58% | 10000 nM 2.67%

CN(C)Cc1cccc(N=C(c2ccccc2)c2c(O)[nH]c3cc(C(=O)N(C)C)ccc23)c1
inactive: 1 nM 1.09% | 8.33 nM 1.08% | 100 nM 1.9% | 833.33 nM -0.95% | 10000 nM -4.44%

O=c1[nH]cnc2c1cnn2[C@@H]1O[C@H](CO)[C@@H](O)[C@H]1O [allopurinol-riboside]
inactive: 1 nM 0.99% | 8.33 nM 0.92% | 100 nM 2.88% | 833.33 nM 0.52% | 10000 nM 1.75%

CCCCCCOc1nsnc1C1=CCCN(C)C1 [xanomeline]
inactive: 1 nM 0.86% | 8.33 nM -0.07% | 100 nM -1.23% | 833.33 nM -1.94% | 10000 nM -0.8%

CCCCNc1ncc2c(-c3ccc(CN4CCN(C)CC4)cc3)cn([C@H]3CC[C@H](O)CC3)c2n1
inactive: 1 nM 1.92% | 8.33 nM 2.77% | 100 nM -0.22% | 833.33 nM -9.69% | 10000 nM 7.04%

O=C1C[C@@]2(C(=O)N1)C(=O)N(Cc1ccc(Br)cc1F)C(=O)c1cccn12 [ranirestat]
inactive: 1 nM 0.68% | 8.33 nM 1.21% | 100 nM 2.23% | 833.33 nM 3.78% | 10000 nM 1.01%

CCCCCC(C)N (stereo not given) [tuaminoheptane]
inactive: 1 nM 1.21% | 8.33 nM 1.95% | 100 nM 0.51% | 833.33 nM 3.02% | 10000 nM 1.11%

C[C@]12CCC(=O)C[C@@H]1CC[C@@H]1[C@@H]2CC[C@]2(C)C=CC[C@@H]12 [androstenone]
inactive: 1 nM -0.13% | 8.33 nM -0.62% | 100 nM -1.17% | 833.33 nM 0.87% | 10000 nM -0.03%

Cc1c(Cl)cccc1S(=O)(=O)Nc1nc(CC(=O)N2CCN(C)CC2)cs1
inactive: 1 nM 1.65% | 8.33 nM 0.23% | 100 nM -1.13% | 833.33 nM 3.23% | 10000 nM 2.25%

CC(=O)N1CCC(NC(=O)c2ccc(F)cc2)CC1
inactive: 1 nM -1.4% | 8.33 nM -1.44% | 100 nM 0.95% | 833.33 nM 0.58% | 10000 nM 0.98%

C=C1CC[C@@H]2[C@](C)(CO)[C@H](O)CC[C@@]2(C)[C@@H]1C/C=C1/C(=O)OC[C@H]1O [andrographolide]
active: 10000 nM 32.5%
inactive: 1 nM -3.07% | 8.33 nM -2.2% | 100 nM -0.1% | 833.33 nM 8.92%
